This note sets out measurements from the supplement of paper PMC10849652.

About 8,800 targets were measured; listed, in parts, are those with a hit and a random draw of the rest. About 0.5% of all pairs of compound and target were hits. A number with no mark means an inactive call.

Common to all, as to test: log2 fold change, soluble protein after heating vs DMSO (PISA); higher = thermal stabilisation; K562 lysate, 10 uM; active = over 0.2 and 3.5 SD of the protein, either way, in both replicates (recomputed)
Compound in experiment [1]: NCC(=O)Nc1ccc(-n2nc(C(F)(F)F)cc2-c2ccc3c(ccc4ccccc43)c2)cc1
In a few lines: (§1)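 K562 pellets were dounce-homogenised in PBS pH 7.4 containing 1 mM MgCl2, and the crude extract, at 1 mg/mL protein, was exposed to 10 μM compound for 30 min. Aliquots were heated for 3 min across 48°C-58°C, pooled, brought to 0.5% NP-40 at 4°C and spun at 21,000xg for 90 min, with the supernatant taken as soluble protein. TMTpro 16plex LC-MS/MS with equalised channel sums quantified that protein. Values are log-two fold changes in thermal stability relative to solvent controls, taken from duplicates.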

Compound in another experiment: O=C(CCCCCCC(=O)Nc1ccccc1)NO [vorinostat]
The gist of the method:
as §1

Compound in the next experiment: O=C(O)c1ccc2c(c1)nc(Nc1cccc(Cl)c1)c1ccncc12 [silmitasertib]
The gist of the method:
as §1

Compound in experiment [2]: O=C1NC(=O)C(c2cnc3ccccn23)=C1c1cn2c3c(cc(F)cc13)CN(C(=O)N1CCCCC1)CC2
The gist of the method:
as §1

Compound in a further experiment: c1cn2cc(-c3ccc4cn[nH]c4c3)nc(Nc3ccc(N4CCOCC4)cc3)c2n1 [entospletinib]
In a few lines: as §1

UniProt P42330, sequence (P42330 whole entry, looked up): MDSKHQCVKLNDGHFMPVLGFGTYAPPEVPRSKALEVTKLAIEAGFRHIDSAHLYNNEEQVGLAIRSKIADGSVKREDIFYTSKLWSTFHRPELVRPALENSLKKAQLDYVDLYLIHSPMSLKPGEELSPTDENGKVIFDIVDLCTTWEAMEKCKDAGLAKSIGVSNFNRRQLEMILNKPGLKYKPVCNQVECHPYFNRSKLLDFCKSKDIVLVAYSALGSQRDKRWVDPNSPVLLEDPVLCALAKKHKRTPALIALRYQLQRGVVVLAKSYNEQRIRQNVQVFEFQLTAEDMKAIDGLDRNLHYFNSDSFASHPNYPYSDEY
UniProt P00519, sequence (P00519 whole entry, looked up): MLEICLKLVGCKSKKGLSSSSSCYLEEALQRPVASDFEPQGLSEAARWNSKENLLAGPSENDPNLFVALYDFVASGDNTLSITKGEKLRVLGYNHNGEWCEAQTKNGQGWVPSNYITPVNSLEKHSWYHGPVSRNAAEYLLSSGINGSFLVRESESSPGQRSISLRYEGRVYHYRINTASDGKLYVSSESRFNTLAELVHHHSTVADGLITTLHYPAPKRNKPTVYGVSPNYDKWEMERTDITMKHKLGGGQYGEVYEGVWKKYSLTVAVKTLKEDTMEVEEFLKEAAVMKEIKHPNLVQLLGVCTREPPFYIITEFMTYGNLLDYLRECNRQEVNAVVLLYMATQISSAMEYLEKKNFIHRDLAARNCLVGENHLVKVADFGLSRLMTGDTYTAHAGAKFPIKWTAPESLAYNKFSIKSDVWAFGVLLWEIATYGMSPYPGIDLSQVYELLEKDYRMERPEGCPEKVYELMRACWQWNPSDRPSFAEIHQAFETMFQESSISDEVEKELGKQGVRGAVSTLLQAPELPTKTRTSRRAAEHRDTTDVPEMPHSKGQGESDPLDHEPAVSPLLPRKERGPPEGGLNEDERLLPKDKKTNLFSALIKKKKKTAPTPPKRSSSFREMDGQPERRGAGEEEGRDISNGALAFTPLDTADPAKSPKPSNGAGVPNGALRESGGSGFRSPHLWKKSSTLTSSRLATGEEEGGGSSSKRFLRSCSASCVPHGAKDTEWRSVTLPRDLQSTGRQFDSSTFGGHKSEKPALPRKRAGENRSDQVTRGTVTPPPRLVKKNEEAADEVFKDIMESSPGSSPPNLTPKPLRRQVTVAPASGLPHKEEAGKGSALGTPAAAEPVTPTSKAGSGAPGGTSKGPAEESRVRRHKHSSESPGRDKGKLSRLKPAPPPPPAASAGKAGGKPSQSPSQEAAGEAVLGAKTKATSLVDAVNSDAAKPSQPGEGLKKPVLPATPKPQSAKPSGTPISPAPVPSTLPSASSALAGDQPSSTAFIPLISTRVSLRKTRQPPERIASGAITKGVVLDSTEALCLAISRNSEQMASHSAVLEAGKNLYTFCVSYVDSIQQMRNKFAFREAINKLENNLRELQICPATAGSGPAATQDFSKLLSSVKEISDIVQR
UniProt Q9Y303, sequence (Q9Y303 whole entry, looked up): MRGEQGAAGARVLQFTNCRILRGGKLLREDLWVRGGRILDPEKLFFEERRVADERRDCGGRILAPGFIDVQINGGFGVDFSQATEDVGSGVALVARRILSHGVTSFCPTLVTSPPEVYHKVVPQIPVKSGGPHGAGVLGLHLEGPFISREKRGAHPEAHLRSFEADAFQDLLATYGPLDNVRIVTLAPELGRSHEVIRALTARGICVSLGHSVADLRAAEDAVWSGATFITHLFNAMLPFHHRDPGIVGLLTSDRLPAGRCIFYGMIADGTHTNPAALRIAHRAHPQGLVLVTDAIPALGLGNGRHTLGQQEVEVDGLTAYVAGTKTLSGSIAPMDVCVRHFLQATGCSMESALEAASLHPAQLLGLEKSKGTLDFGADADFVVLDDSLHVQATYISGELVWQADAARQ
UniProt Q9UJX3, sequence (Q9UJX3 whole entry, looked up): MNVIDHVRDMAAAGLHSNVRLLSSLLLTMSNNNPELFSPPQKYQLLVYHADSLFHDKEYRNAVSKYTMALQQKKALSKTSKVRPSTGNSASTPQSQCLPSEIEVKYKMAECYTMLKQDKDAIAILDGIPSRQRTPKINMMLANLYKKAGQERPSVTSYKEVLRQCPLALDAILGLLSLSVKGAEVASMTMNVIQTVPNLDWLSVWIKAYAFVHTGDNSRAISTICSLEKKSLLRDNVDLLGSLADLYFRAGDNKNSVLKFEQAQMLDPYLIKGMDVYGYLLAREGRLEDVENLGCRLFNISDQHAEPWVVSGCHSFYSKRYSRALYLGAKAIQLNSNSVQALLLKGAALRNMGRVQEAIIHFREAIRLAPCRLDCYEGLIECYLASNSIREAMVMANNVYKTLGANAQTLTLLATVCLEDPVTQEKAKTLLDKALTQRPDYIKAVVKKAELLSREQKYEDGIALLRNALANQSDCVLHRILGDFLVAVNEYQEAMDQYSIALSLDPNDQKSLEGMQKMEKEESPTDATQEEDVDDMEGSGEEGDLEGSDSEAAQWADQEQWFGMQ
UniProt Q9UKV3, sequence (Q9UKV3 whole entry, looked up): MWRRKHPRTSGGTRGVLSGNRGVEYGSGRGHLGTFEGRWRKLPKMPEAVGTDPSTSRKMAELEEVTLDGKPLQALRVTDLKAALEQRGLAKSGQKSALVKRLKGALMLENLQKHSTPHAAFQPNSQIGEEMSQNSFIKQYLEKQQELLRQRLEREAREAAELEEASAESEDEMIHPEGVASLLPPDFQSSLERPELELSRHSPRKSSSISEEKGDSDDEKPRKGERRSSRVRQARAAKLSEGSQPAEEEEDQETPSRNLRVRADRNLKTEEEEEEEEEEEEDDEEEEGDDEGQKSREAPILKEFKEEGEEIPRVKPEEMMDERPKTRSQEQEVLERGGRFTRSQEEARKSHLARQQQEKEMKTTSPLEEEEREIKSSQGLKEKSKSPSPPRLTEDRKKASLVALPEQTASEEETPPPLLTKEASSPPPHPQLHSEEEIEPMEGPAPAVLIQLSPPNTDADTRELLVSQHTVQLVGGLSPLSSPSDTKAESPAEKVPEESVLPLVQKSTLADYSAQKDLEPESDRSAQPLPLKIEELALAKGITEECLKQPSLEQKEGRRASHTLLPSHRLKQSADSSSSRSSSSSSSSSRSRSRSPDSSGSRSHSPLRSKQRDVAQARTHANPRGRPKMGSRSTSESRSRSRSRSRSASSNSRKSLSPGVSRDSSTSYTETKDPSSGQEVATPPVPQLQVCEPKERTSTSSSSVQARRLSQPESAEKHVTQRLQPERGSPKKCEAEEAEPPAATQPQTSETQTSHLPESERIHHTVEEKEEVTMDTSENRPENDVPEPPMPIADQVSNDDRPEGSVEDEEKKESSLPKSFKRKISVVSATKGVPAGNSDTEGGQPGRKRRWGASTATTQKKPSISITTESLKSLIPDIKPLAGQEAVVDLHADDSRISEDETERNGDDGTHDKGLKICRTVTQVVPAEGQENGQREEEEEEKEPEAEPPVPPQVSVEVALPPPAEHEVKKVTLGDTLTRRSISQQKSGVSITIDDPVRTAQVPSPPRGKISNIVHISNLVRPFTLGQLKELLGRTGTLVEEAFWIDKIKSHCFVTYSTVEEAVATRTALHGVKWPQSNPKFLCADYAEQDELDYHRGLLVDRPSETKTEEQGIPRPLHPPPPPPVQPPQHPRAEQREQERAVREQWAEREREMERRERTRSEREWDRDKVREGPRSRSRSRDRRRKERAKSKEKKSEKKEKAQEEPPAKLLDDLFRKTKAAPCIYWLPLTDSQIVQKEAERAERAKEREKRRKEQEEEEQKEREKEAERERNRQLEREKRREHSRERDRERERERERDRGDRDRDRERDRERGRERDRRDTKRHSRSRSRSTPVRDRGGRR
UniProt O95870, sequence (O95870 whole entry, looked up): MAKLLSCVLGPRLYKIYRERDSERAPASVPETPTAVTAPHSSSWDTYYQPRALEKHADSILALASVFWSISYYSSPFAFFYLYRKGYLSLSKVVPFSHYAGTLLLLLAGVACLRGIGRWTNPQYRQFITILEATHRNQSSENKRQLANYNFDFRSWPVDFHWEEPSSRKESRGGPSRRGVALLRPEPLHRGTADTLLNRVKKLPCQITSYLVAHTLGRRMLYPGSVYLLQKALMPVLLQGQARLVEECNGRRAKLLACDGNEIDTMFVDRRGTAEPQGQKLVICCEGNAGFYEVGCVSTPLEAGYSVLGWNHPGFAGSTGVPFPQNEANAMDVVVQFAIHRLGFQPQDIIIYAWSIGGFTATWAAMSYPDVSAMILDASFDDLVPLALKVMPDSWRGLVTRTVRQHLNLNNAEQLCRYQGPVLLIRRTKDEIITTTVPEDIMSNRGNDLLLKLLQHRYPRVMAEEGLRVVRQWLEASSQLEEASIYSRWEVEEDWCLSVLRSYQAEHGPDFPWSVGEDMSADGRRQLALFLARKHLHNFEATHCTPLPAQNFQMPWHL
UniProt Q9NWB6, sequence (Q9NWB6 whole entry, looked up): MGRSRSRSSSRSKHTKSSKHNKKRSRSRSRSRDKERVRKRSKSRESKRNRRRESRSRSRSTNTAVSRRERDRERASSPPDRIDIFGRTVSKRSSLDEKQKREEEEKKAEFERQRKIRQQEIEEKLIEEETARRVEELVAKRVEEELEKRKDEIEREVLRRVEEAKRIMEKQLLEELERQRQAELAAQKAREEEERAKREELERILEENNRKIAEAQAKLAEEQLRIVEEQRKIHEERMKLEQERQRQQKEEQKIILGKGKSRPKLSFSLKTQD
UniProt Q8NFV4, sequence (Q8NFV4 whole entry, looked up): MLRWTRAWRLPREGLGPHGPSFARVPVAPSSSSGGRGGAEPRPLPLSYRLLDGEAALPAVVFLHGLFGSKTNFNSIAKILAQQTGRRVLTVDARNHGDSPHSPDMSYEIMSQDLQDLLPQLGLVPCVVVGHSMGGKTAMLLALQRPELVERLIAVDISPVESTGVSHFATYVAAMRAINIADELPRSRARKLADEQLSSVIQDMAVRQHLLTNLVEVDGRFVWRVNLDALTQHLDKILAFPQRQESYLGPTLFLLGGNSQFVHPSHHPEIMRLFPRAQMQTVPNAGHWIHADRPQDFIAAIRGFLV

With AMDHD2 isoform 3 (UniProt Q9Y303), the log2 fold change in experiment [1] is 0.038; with vorinostat, 0.088; in the experiment with silmitasertib it was -0.004; in experiment [2] it was -0.002; in the experiment with entospletinib, 0.056.

Turning to ARGLU1 (UniProt Q9NWB6), the log2 fold change was 0.01 in experiment [1]; 0.116 in the experiment with vorinostat; 0.008 with silmitasertib; -0.067 in experiment [2]; -0.054 with entospletinib.

As to AKR1C3 (UniProt P42330), the log2 fold change in experiment [1] was -0.009; with vorinostat it was 0.546 (active); in the experiment with silmitasertib, 0.044; in experiment [2] it was 0.009; with entospletinib it was 0.059.

With ARHGEF2 (UniProt Q92974), the log2 fold change in experiment [1] is 0.042; with vorinostat, -0.248 (active); with silmitasertib, -0.029; in experiment [2], 0.007; in the experiment with entospletinib it was 0.

On to ABL1 isoform 2 (UniProt P00519), for which the log2 fold change in experiment [1] is -0.003; with vorinostat, -0.328 (active); with silmitasertib it was -0.019; in experiment [2] it was -0.042; in the experiment with entospletinib, -0.008.

Turning to ACIN1 isoform 5 (UniProt Q9UKV3), the log2 fold change in experiment [1] is 0.035; with vorinostat, 0.007; with silmitasertib, 0.001; in experiment [2], -0.012; with entospletinib, -0.003.

In the case of ABHD11 (UniProt Q8NFV4), the log2 fold change was -0.001 in experiment [1]; 0.195 with vorinostat; 0.324 (active) in the experiment with silmitasertib; 0.003 in experiment [2]; 0.05 with entospletinib.

For the target ABHD16A (UniProt O95870), the log2 fold change in experiment [1] is 0.007; in the experiment with vorinostat, 0.906 (active); in the experiment with silmitasertib, -0.1; in experiment [2], -0.056; in the experiment with entospletinib it was -0.01.

With ANAPC7 (UniProt Q9UJX3), the log2 fold change in experiment [1] was -0.035; with vorinostat, -0.218 (active); with silmitasertib, 0.023; in experiment [2], 0.007; in the experiment with entospletinib, 0.046.
